# In all, about 310,000 compounds went through this assay and about 14,000 (4.5%) showed an effect of 50% or more. The effect is printed as a negative number. This is one part of a sample in which strong results are shown more often than they occur.
# Molecular target: human ether-à-go-go-related gene (hERG) potassium channel (human, UniProt Q12809)
# Assay: primary screen, population patch clamp on CHO cells stably expressing hERG; higher = less effect of the substance
# 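Further: peak tail current of the secondary pulse compared with the same well before compound.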
# human ether-à-go-go-related gene (hERG) potassium channel, sequence (Q12809 whole entry, looked up): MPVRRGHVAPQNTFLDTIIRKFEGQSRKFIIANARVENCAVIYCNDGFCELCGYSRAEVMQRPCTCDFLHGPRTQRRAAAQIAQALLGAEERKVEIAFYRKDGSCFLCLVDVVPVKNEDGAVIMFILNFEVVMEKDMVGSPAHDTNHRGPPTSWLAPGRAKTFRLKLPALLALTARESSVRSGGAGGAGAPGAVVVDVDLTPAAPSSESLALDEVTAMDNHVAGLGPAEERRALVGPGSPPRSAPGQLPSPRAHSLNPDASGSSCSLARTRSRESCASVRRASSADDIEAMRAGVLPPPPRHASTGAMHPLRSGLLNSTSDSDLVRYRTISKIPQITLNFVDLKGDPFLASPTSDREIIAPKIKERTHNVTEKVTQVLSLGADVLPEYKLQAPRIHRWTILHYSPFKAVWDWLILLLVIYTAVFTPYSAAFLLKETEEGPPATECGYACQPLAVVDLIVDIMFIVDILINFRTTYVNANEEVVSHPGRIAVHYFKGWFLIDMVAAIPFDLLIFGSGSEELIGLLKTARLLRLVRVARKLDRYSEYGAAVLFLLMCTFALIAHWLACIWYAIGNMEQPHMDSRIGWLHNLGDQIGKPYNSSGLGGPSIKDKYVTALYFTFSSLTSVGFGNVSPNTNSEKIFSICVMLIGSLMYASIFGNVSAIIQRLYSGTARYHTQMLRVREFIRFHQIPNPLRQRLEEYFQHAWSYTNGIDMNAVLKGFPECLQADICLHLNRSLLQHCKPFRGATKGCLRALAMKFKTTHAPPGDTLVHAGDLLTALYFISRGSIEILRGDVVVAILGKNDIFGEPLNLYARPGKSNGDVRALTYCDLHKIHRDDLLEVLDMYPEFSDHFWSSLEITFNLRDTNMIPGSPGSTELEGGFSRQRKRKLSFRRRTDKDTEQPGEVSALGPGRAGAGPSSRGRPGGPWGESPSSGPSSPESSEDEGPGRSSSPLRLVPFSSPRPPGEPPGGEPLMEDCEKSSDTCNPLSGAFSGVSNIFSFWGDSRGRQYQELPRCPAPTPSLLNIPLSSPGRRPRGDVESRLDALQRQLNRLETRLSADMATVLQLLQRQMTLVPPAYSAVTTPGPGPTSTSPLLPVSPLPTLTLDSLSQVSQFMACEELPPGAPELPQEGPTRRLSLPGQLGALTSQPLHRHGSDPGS
row,SMILES,"hERG current change (%, negative = inhibition) at 10uM [%]"
1,COc1ccc(CNC(=O)Nc2ccc([N+](=O)[O-])cc2)cc1,5.47
2,CCN(CC)S(=O)(=O)c1ccc(-c2nnc(SCC(=O)Nc3nnc(C)s3)n2CC)cc1,12.2
3,Cc1[nH]c2ccccc2c1CN1CCC(Cc2ccccc2)CC1.O=C(O)C(=O)O,-67.4
4,Cc1noc(/C=C/Nc2ccc(F)cc2F)c1[N+](=O)[O-],12.1
5,Cc1cc(C)cc(C(=O)NC(CC(N)=O)c2ccc(NC3CCCC3)c([N+](=O)[O-])c2)c1 (stereo not shown),13.2
6,COc1ccc(OCCn2c(C)c(/C=N/n3cnnc3)c3ccccc32)cc1,-0.339
7,COc1cccc(-c2cc(C(=O)NCCc3ccccc3)no2)c1,11.9
8,COc1ccc(N2CCN(C3CCCN(Cc4ccc(F)cc4Cl)C3)CC2)cc1 (stereo not shown),-35.2
9,CN(C)c1ccc(-c2nnc(-c3cccnc3)o2)cc1,7.04
10,Cn1cc(CC(=O)N2CCN(c3ccccc3F)CC2)c2ccccc21,-9.66
11,CC1(C)CC2(CCO1)OC(=O)CC2C(=O)Nc1ccccc1Cl (stereo not shown),1.54
12,Cc1ccccc1CC1(CO)CCCN(C(=O)c2ccccc2N(C)C)C1 (stereo not shown),-1.63
13,Cc1ccccc1CC1(CO)CCCN(Cc2nc(-c3cccs3)oc2C)C1 (stereo not shown),-61.1
14,COc1cc(NS(=O)(=O)c2c(C)[nH]c(C)c2C(=O)N2CCCCC2)cc(OC)c1OC,5.18
15,COC(=O)C1CCN(C(=O)Cc2ccc(OC)c(OC)c2)CC1,0.292
16,OC(c1ccc(F)cc1)(c1ccc(F)cc1)[C@@H]1CCCN1,7.57
17,COc1cccc2cc(-c3csc(NC(=O)CCC(=O)NCCCN4CCC(C)CC4)n3)c(=O)oc12,-51.9
18,Cc1ccc2c(c1)nnn2C1CCN(CC(=O)Nc2ccccc2N2CCOCC2)CC1,-69.8
19,Cc1cc(Br)ccc1NC(=O)c1cnc(N2CCN(c3ccccn3)CC2)c2ccccc12,10
20,Cc1ccc(-n2c(SCC(=O)Nc3ccc(Cl)cc3)nc(O)cc2=O)cc1,9.08
21,Cc1ccccc1OCC(O)Cn1c2ccccc2c2ccccc21 (stereo not shown),2.67
22,Cc1cc(C(F)(F)F)n2ncc(-c3cccc(Br)c3)c2n1,22.6

row,SMILES,"hERG current change (%, negative = inhibition) at 10uM [%]"
1,O=C(COc1c(Br)cc(Br)c2cccnc12)N1CCc2ccccc2C1,8.07
2,CCOc1ccc(C(=O)c2cnc3ccccc3c2N2CCN(CC)CC2)cc1,-65.5
3,CCCN(C(=O)Cc1ccc(S(=O)(=O)N2CCOCC2)s1)c1c(N)n(Cc2ccccc2)c(=O)[nH]c1=O,16.8
4,Cl.N=c1sccn1CC(=O)Nc1ccc(Cl)c(S(=O)(=O)N2CCOCC2)c1,-50.4
5,O=C(COc1ccc(Cl)cc1)N1CCN(c2ccc([N+](=O)[O-])c(N3CCOCC3)c2)CC1,-71.5
6,Br.CC(C)(C)c1cc(C2=CSC3=NCCN23)cc(C(C)(C)C)c1O,-76.2
7,COc1ccc(/C=N/n2c(C3CCCCC3)n[nH]c2=S)c(OC)c1,23.6
8,COc1ccc(CCNC(=O)c2cc3c(=O)n4ccccc4nc3n(C3CCCCC3)c2=N)cc1OC,-76.6
9,CC1CN(CCCOc2ccccc2-c2ccccc2)CC(C)O1.O=C(O)C(=O)O (stereo not shown),-47.2
10,Cc1ccc(Cl)c(OCC(=O)NC2CCN(Cc3ccccc3)CC2)c1,-115
11,c1ccc(-n2cccc2)c(N2CCCCC2)c1,3.76
12,CCC(CC)C(=O)N1CC(=O)Nc2ccc(F)cc2C1c1ccccc1 (stereo not shown),-11.4
13,CCOC(=O)c1sc(N(Cc2ccccc2)C(=O)CSc2nnc(C3CC3)n2N)nc1C,-26.7
14,O=S(=O)(c1ccccc1)c1cnn(-c2ccccc2)c1-c1ccc(F)cc1,-0.19
15,CCC(=O)N1CCN(c2ccc(NC(=S)NC(=O)c3cccc([N+](=O)[O-])c3)cc2)CC1,2.13
16,O=C(c1ccccc1Br)N1CCC(c2nc3ccccc3s2)CC1,-35.1
17,OCc1nnc2c3ccccc3c(-c3ccccc3)nn12,-4.77
18,COc1ccccc1OCC(O)Cn1c(=N)n(Cc2ccccc2)c2ccccc21.Cl (stereo not shown),-71
19,CCOc1cccc2sc(N(CCN(CC)CC)C(=O)c3ccc(S(=O)(=O)N4CCCC4)cc3)nc12.Cl,-24.2
20,O=C(Nc1cccc(S(=O)(=O)Nc2ccccc2Cl)c1)c1ccc(Cl)nc1,-8.9
21,Cc1nc2ccc(S(=O)(=O)NCC(=O)N3CCN(c4ccccc4)CC3)cc2s1,-1.33
22,Cc1ccc(NS(=O)(=O)c2cccc(C(=O)NCC(c3cccs3)N3CCOCC3)c2)cc1 (stereo not shown),-14.3

row,SMILES,"hERG current change (%, negative = inhibition) at 10uM [%]"
1,CC(=O)/C(N=Nc1nc2c([nH]1)c(=O)n(C)c(=O)n2C)=C(\C)O,13.2
2,CCC[N+]12CCC(CC1)C(C(O)(c1ccccc1)c1ccccc1)C2.[Br-] (stereo not shown),-0.95
3,CC(C)(Oc1ccc(Cl)cc1)C(=O)NC1CCCCC1,0.43
4,CC(C)OC(=O)CSc1nnc(-c2ccc(Cl)cc2Cl)o1,-7.24
5,CN1CCN(CC(=O)Nc2ccc(Cl)cc2C(=O)c2ccccc2)CC1,-77.2
6,O=C(Cn1nc(C(F)F)cc1C1CC1)N1CCCC1,1.61
7,COc1ccccc1OCC(O)CO (stereo not shown),12.4
8,COC(=O)CSc1nnc(-c2ccoc2C)n1-c1ccc(C)cc1,-37
9,COc1ccccc1NC(=O)N1CCC(c2nc3ccccc3o2)CC1,-6.16
10,CCOC(=O)c1ccc(N(CC(=O)NCC2CCCO2)C(=O)CCC(=O)Nc2cc(C)on2)cc1 (stereo not shown),9.99
11,O=C(N/N=C/c1cc([N+](=O)[O-])ccc1O)c1cc(-c2ccccc2)nc2ccccc12,12.3
12,CC(=O)Nc1cc(NC(=O)C2C3C=CC(C3)C2C(=O)O)ccc1Cl (stereo not shown),14.5
13,CCN(CC(=O)NC1CCS(=O)(=O)C1)S(=O)(=O)c1cc(C)ccc1C (stereo not shown),10.2
14,COC(=O)c1sc2ccccc2c1NC(=O)c1ccc(S(=O)(=O)N2CCCCC2)cc1,11.2
15,CCCCC[C@H]1CN(C2CCCCC2)C(=O)[C@@H]1CC(=O)NCc1ccccc1,-67.7
16,Cc1nc2ncnn2c(N2CCN(C(c3ccccc3)c3ccccc3)CC2)c1C,-47.7
17,Fc1ccc(N2CCN(Cc3cn[nH]c3-c3ccccc3)CC2)cc1,-59.2
18,O=S(=O)(c1ccccc1)N1CCN(c2nc(-c3cccs3)nc3ccccc23)CC1,9.84
19,O=C(c1cccc(C(F)(F)F)c1)C1CCCN(Cc2ccccc2O)C1 (stereo not shown),-29
20,CN(C)CCCN(C(=O)c1ccc(S(=O)(=O)N2CCCC2)cc1)c1nc2c(F)cc(F)cc2s1.Cl,-44.3
21,Cc1ccc(NC(=S)N(CCN2CCCCC2)Cc2ccco2)cc1Cl,-51.1
22,O=C(Nc1cccc(C(=O)O)c1)/C(=C\c1ccccc1Cl)NC(=O)c1ccco1,6.89

row,SMILES,"hERG current change (%, negative = inhibition) at 10uM [%]"
1,O=C(NCc1ccc(F)cc1Cl)C1CCN(S(=O)(=O)N2CCC3(CC2)OCCO3)CC1,-13.9
2,O=C(c1cc2ccccc2o1)N1CCN(c2cccc(Cl)c2)CC1,-16.3
3,CCN1CCN(CCCN(Cc2ccco2)C(=S)Nc2ccccc2Cl)CC1,-53.5
4,Cc1nnn(-c2nonc2N)c1C(=O)N/N=C/c1cccc2ccccc12,-7.26
5,COc1ccc(CC(=O)N(Cc2ccccc2)c2ccccc2)cc1S(=O)(=O)N1CCOCC1,1.07
6,Cc1cc(S(=O)(=O)N2CCCC(C)C2)ccc1-n1cnnn1 (stereo not shown),5.72
7,COc1ccc(OC)c(S(=O)(=O)NC(N)=NCCc2ccccc2OC)c1,9.89
8,C(=NCCCN1CCOCC1)c1ccc2c(c1)OCO2,15.7
9,CC(=O)Nc1ccc(N2CCN(Cc3ccccc3)CC2)cc1,-14.6
10,C#CCOCCOCCOCCNc1nc(N2CCOCC2)nc(N2CCN(C(=O)[C@H](Cc3cc4ccccc4[nH]3)n3cc([C@@H](N)C(C)CC)nn3)CC2)n1.Cl (stereo partly shown),9.81
11,COc1ccc(N2CCN(CC(=O)Nc3ccccc3SC)CC2)cc1,-5.77
12,COc1cc(CCC(C)NCc2ccccc2)ccc1O (stereo not shown),-3.87
13,CCOc1ccc(NC(=S)N2CCN(S(=O)(=O)c3ccccc3)CC2)cc1,-31.6
14,O=C(Nc1ccc2snnc2c1)N1CCSCC1,6.76
15,COc1ccc(CNc2ccc(S(N)(=O)=O)cc2)cc1,-52.6
16,CCN(CC(=O)NCc1cccs1)C(=O)COc1ccc(C(N)=O)cc1,6.69
17,Cc1ccccc1-n1nnnc1SC(C)C(=O)Nc1ccc(N2CCN(C)CC2)cc1 (stereo not shown),-25.4
18,COc1ccc(N(CC(=O)N2CCN(c3ccc(F)cc3)CC2)S(=O)(=O)c2c(C)n[nH]c2C)cc1,-69.4
19,Cc1occc1C(=O)N1CCCC(Nc2ccc(F)cc2)C1 (stereo not shown),-3.68

# Reference: publication PMC4336329 (PLoS ONE, 2015)
